Consider 25 compounds from PubChem BioAssay (Tox21).

Assay [1] is described as follows: qHTS assay to identify small molecule antagonists of the glucocorticoid receptor (GR) signaling pathway - cell viability counter screen (AID 720693; also: nearly all actives have a fitted effect of over 55% in size). (In general: Quantitative high-throughput screening tests each substance at several concentrations.)
Assay [2] is described as follows: qHTS assay for identifying genotoxic compounds that show differential cytotoxicity against isogenic chicken DT40 cell lines with known DNA damage response pathways - Rev3 mutant cell line (AID 743014). Also: nearly all actives have a fitted effect of over 55% in size. Also: potency is read from the fitted curve at half-maximal effect.
Assay [3] can be described thus: qHTS assay for identifying genotoxic compounds that show differential cytotoxicity against isogenic chicken DT40 cell lines with known DNA damage response pathways - Rad54/Ku70 mutant cell line (AID 743015). Also: nearly all actives have a fitted effect of over 60% in size. Also: potency is read from the fitted curve at half-maximal effect.
Assay [4] in a line: qHTS assay to identify small molecule antagonists of the androgen receptor (AR) signaling pathway - cell viability counter screen (AID 743033; also: nearly all actives have a fitted effect of over 45% in size; also: potency is read from the fitted curve at half-maximal effect).
Assay [5] concerns the target Androgen receptor (Homo sapiens) (UniProt P10275). The experiment in a line: qHTS assay to identify small molecule antagonists of the androgen receptor (AR) signaling pathway (AID 743035; active = well fitted inhibition curve with a large enough effect in the signal ratio in the repeat runs, not every such curve was filed as active; the % refers to the signal ratio). The method, boiled down: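 Antagonism is scored as loss of R1881-driven beta-lactamase reporter expression in HEK293 cells carrying the reporter under a UAS element, after 16 h co-treatment at 37C and a 2 h room-temperature FRET substrate read.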

Assay [6] has the same target. Briefly: qHTS assay to identify small molecule agonists of the androgen receptor (AR) signaling pathway (AID 743036; active = well fitted activation curve with a large enough effect in the signal ratio in the repeat runs, with a control signal flat, not every such curve was filed as active; the % refers to the signal ratio). An outline of the steps:
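Reporter line: GeneBLAzer AR-UAS-bla-GripTite (HEK293). Steps: plate cells, 4 h rest, add compounds, 16 h at 37C, add LiveBLAzer B/G substrate, 2 h at RT, read fluorescence.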

Assay [7] has the same target. The experiment in a line: qHTS assay to identify small molecule agonists of the androgen receptor (AR) signaling pathway using the MDA cell line (AID 743040; also: nearly all actives have a fitted effect of over 20% in size). The method, boiled down: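 After a 5 h incubation at 37C and 0% CO2, MDA-kb2 reporter cells were dosed with compounds in DMSO and kept 16 h under the same conditions. Luciferase activity was then read as luminescence with ONE-Glo.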

The nature of assay [8]: qHTS assay to identify small molecule antagonists of the androgen receptor (AR) signaling pathway using the MDA cell line - cell viability counter screen (AID 743041; also: nearly all actives have a fitted effect of over 45% in size). The method, boiled down: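 R1881-driven MDA-kb2 AR-luc cells, 3,000/well, were dosed with library compounds for 16 h; cell health came from CellTiter-Fluor fluorescence in the reporter wells.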
The target in assay [9] is Androgen receptor (Homo sapiens) (UniProt P10275). The experiment in a line: qHTS assay to identify small molecule antagonists of the androgen receptor (AR) signaling pathway using the MDA cell line (AID 743042; also: nearly all actives have a fitted effect of over 55% in size). The method, boiled down:
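Antagonist mode: compounds plus R1881 agonist added to MDA-kb2 AR-luc cells, incubated 16 h at 37C. Luciferase reporter luminescence quantified, with multiplexed CellTiter-Fluor readout for cell viability.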

Assay [10] can be described thus: qHTS assay for identifying genotoxic compounds that show differential cytotoxicity against isogenic chicken DT40 cell lines with known DNA damage response pathways - wild type cell line (AID 743012). Also: nearly all actives have a fitted effect of over 60% in size. Also: potency is read from the fitted curve at half-maximal effect. An outline of the steps:
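Cells (DT40 wild type, 300/well) are treated with DMSO-dissolved compounds after a ~0.5 h pre-incubation and kept 40 h at 37 C/5% CO2. Viability is then measured by CellTiter-Glo luminescence following 30 min at room temperature.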

“And” between values parts separate entries of the source, which are not always exact repeats. Equal entries are not always repeated. Unmarked numbers belong to inactive results. Inconclusive results are not listed. The source made the active and inactive calls. Unless noted, calls follow the shape of the dose curve; as a rule, active = well fitted curve in the direction sought with a large enough effect in the repeat runs; inconclusive = weak or mixed curves; inactive = no such curve, though single readings can be large; an effect the other way counts as inactive or inconclusive.
% is scaled to controls: 0 for no effect and ±100 for the full control effect.

Androgen receptor (Homo sapiens), sequence (P10275 whole entry, looked up): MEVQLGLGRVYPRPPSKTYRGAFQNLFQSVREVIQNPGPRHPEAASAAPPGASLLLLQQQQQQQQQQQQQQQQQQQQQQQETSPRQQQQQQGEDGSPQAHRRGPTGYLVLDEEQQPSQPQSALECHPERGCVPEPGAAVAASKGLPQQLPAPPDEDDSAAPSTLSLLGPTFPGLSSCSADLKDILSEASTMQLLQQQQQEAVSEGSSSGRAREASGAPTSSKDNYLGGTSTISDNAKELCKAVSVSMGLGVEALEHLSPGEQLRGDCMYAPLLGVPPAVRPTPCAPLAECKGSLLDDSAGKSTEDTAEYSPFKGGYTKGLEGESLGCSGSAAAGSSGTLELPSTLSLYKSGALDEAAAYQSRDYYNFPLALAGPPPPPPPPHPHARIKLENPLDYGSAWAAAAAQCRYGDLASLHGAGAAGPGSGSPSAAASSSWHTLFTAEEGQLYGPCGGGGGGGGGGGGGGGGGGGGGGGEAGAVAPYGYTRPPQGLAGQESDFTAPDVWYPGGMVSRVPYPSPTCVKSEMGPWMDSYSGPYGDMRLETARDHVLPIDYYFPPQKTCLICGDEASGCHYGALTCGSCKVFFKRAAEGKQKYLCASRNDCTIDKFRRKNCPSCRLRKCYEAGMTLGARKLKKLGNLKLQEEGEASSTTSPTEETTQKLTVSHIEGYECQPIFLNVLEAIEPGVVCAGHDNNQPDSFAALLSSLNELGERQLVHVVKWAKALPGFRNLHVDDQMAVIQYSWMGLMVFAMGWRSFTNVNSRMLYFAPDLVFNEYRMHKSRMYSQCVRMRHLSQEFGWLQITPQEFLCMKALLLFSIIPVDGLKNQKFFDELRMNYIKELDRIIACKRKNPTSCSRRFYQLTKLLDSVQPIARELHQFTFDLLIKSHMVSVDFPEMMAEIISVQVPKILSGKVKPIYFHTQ

Take `O=C(c1ccc(Cl)cc1)c1ccc(Cl)cc1`: the Potency entry in assay [1], in [2], in assay [3], in assay [4], in [5] and in assay [8] was “inactive” each time. In [9], the Potency result is “inactive”. In addition, the outcome in assay [6] and in assay [7] was inactive.
Turning to `CCC(CC)C(=O)O`, the Potency result in assay [1], in [2], in [3], in assay [4] and in assay [8] was “inactive” throughout.
As to `CC/C=C\CCO`, the Potency entry in assay [1], in [2], in assay [3] and in [8] was “inactive” in each case.
With `C=CC(C)(O)CC/C=C(/C)CCC=C(C)C` (configuration not stated), the Potency entry in assay [1], in assay [4] and in assay [8] was “inactive” throughout. In addition, the Potency in assay [2] was 54.5 µM (active); in assay [3], 61.1 µM (active).
Regarding `Cc1c(N=C=O)cccc1N=C=O`, the Potency result in assay [1], in assay [2], in assay [3], in assay [4], in [5] and in [8] was “inactive” throughout. Besides, the Potency result in [9] was “inactive”. Moreover, the compound was classed as inactive in assay [6] and in [7].
With `OCCOc1cccc(OCCO)c1`, the Potency entry in assay [1], in assay [10], in assay [4] and in [8] was “inactive” each time.
On to `CC(C)C/C=C(\C=O)c1ccccc1`, for which the Potency result in [1], in assay [10], in assay [4] and in assay [8] was “inactive” each time.
Regarding `CCCCCCCCCCCCCCCCCCCl`, the viability change, negative = cytotoxic in assay [1] is -4.59% [at 7.04 µM]; in assay [8] it was -1.19% [at 8.47 µM]. The activity change, negative = cytotoxicity in assay [10] is 14.5% [at 8.52 µM]; in assay [4], -8.37% [at 7.04 µM].
Take `C=CC(=O)NC(C)(C)C`: the Potency entry in [1], in assay [2], in assay [3], in [4] and in [8] was “inactive” each time.
On to `CCCC1CCOC(C)S1` (configuration not stated), for which the Potency entry in assay [1], in assay [10], in assay [3], in assay [5], in assay [8] and in assay [9] was “inactive” in each case. The call in [6] and in [7] was inactive.
With `O=C1c2ccccc2C(=O)C1c1ccc2ccccc2n1`, the Potency result in assay [1], in [2], in assay [4] and in [8] was “inactive” throughout. In addition, the Potency in [3] was 1.91 µM (active).
`CCOc1cc(OCC)c(C(C)=O)cc1OCC`: the Potency result in assay [1], in [4], in assay [5], in [8] and in assay [9] was “inactive” each time. The Potency in assay [2] is 60 µM (active). In addition, the result in [6] and in assay [7] was inactive.
As for `CC(Cc1ccccc1)(NC(=O)CN)c1ccccc1` (configuration not stated), the Potency result in [1], in [2], in assay [4] and in assay [8] was “inactive” throughout.
With `CC(CN=Cc1ccccc1O)N=Cc1ccccc1O` (configuration not stated), the Potency entry in assay [1], in assay [10], in assay [3], in assay [4] and in assay [8] was “inactive” throughout.
Turning to `O=c1c2ccccc2oc2ccccc12`, the Potency result in [1], in [3], in assay [4] and in assay [8] was “inactive” each time. Besides, in assay [2], the Potency is 61.1 µM (active).
As to `CC(C)NC(=O)c1ccccc1N`, the Potency result in [1], in [2], in assay [3], in assay [4] and in assay [8] was “inactive” in each case.
Regarding `CCCCCCC/C=C/C=O`, the Potency entry in assay [1], in assay [2], in assay [4] and in assay [8] was “inactive” each time. The Potency in assay [3] was 43.3 µM (active).
On to `N#Cc1ccc(CC(=O)c2cccc(C(F)(F)F)c2)cc1`, for which the Potency entry in [1] and in [8] was “inactive” in each case.
Regarding `Cc1ccc2ccccc2c1[N+](=O)[O-]`, the Potency entry in assay [1], in [4] and in [8] was “inactive” in each case.
Consider `Cc1c(Cl)cccc1Nc1ccccc1C(=O)O`, for which the Potency result in [1], in [2] and in assay [8] was “inactive” in each case.
`C=C[Si]1(C)O[Si](C)(C=C)O[Si](C)(C=C)O[Si](C)(C=C)O1` (configuration not stated): the Potency result in [1] and in [8] was “inactive” in each case.
As to `C/C(=C(\CCO)SS/C(CCO)=C(\C)N(C=O)Cc1cnc(C)nc1N)N(C=O)Cc1cnc(C)nc1N`, the Potency entry in [1], in assay [3], in [4] and in assay [8] was “inactive” in each case.
Regarding `CS(C)=O`, the Potency result in assay [1] and in assay [8] was “inactive” throughout.
In the case of `CC(C)C[C@H](NC(=O)[C@H](Cc1ccccc1)NC(=O)c1cnccn1)B(O)O`, the Potency was 13.3 nM (active) and 11.9 nM (active) in assay [10]; 13.3 nM (active) and 9.4 nM (active) in assay [2]; 11.9 nM (active) and 10.6 nM (active) in [3]; 0.0076 µM (active) in assay [4].
In the case of `O=C(OCCCCCOC(=O)c1ccccc1)c1ccccc1`, the Potency result in assay [1] and in [8] was “inactive” each time. The Potency in assay [2] was 61.1 µM (active).
